Compound activity from PubChem.
Hits are enriched below; roughly 10% of the tested compounds scored in any of these assays.
GLS inhibitor = blocks human kidney-isoform glutaminase activity; AID 624170; GLS enzymatic activity, qHTS titration; 410,000 compounds, 0.21% hits; Potency, µM (series often up to 45.5 µM), usual class: inhibitors; O94925
Target sequence (O94925 whole entry, looked up, canonical isoform): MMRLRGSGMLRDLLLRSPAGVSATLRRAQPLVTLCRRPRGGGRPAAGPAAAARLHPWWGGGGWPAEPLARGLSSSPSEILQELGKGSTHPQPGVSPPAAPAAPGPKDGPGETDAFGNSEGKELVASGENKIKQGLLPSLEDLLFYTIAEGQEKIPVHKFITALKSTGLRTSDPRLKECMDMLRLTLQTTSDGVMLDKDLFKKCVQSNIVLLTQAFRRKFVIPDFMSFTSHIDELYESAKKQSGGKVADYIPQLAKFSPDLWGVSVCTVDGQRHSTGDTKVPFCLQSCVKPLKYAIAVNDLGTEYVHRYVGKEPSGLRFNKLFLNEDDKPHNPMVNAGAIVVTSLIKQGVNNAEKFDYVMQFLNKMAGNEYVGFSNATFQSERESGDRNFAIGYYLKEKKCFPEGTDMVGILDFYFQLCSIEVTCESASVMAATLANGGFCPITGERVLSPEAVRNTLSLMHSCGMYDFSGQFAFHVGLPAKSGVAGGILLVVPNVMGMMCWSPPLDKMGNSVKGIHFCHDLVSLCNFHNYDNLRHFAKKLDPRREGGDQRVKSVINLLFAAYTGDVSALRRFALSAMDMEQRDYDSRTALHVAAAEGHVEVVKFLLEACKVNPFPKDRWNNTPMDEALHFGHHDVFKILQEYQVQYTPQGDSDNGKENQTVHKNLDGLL
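Human kidney-isoform GLS in 45 mM KH2PO4 pH 8.2, 0.02% Tween-20, with compound, started with 1mM L-Glutamine (added stock). Glutamate oxidase/HRP/Amplex red coupled fluorescence read at start and after 30 min at RT.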
BAZ2B inh = blocks human BAZ2B; Q9UIF8; AlphaScreen BAZ2B-H3K14Ac peptide displacement; Potency, µM (series often up to 114 µM), most hits filed as inhibitors; 360,000 compounds, 4.4% hits; further: nearly all actives have a fitted effect of over 60% in size
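AlphaScreen displacement of biotin-H3(5-23)K14Ac peptide (50 nM final) from BAZ2B (50 nM final) in PBS pH 7.4, 0.01% Tween-20; complex preformed 30 min RT, then compounds (top 110 uM) 30 min RT, beads 20 min dark.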
JMJD2A Tudor = inhibitors of human JMJD2A Tudor domain; AlphaScreen JMJD2A-Tudor / H3K4me3 peptide binding; Potency, µM (highest dose often 114 µM), most hits filed as inhibitors; 390,000 compounds, 4.4% hits; further: nearly all actives have a fitted effect of over 50% in size
G9a inh = blocks human histone lysine methyltransferase G9a; G9a H3K9 monomethylation, AlphaScreen, 2 h; Potency, µM (titrated, usually from 102 µM), most hits filed as inhibitors; 350,000 compounds, 8.8% hits; further: nearly all actives have a fitted effect of over 75% in size
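AlphaScreen read-out: biotin-H3K9 peptide (500 nM) methylation by 20 nM enzyme with 20 uM SAM, 2 h at room temperature after 15 min compound preincubation; anti-monomethyl H3K9 antibody plus donor/acceptor beads, 10 min dark.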
HP1b chromo inh = HP1-beta chromodomain-methylated histone interaction inhibition; AlphaScreen HP1-beta / biotin-H3K9me3 peptide binding; P83916; 390,000 compounds, 0.56% hits; Potency, µM (doses to about 114 µM), actives largely listed as inhibitors; further: nearly all actives have a fitted effect of over 70% in size
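Compound inhibition of the preformed complex between 50 nM HP1-beta and 50 nM biotinylated H3K9me3 peptide was read by AlphaScreen. Buffer was PBS pH 7.4 with 0.01% Tween-20. Incubations ran 30 min at room temperature, with 10 ug/mL donor/acceptor beads.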
Of the large screens only hits and unclear results are named; the others gave an inactive call; ! = not confirmed by another sample. The call rests on the fitted dose curve; in most records, active means well fitted curve in the direction sought with a large enough effect; inconclusive means small, poorly fitted or top-dose-only effect, or another doubt; inactive means no such curve, though single readings can be large; an effect the other way counts as inactive or inconclusive.

CC(C)N1CCc2c(sc(NC(=O)c3ccc(C(=O)c4ccccc4)cc3)c2C(N)=O)C1	BAZ2B inh inconclusive, JMJD2A Tudor 56.2µM (no result: G9a inh)
COc1ccccc1N1CCN(C(=O)[C@@H]2CCCN2C2=NS(=O)(=O)c3ccccc32)CC1	none (no result: BAZ2B inh, JMJD2A Tudor, G9a inh, HP1b chromo inh)
Oc1c(Cl)cc(CN2CCCCC2)c2cccnc12	BAZ2B inh 3.55µM (no result: GLS inhibitor, JMJD2A Tudor, HP1b chromo inh)
Cc1ccc(S(=O)(=O)N(C)CC(=O)N2CCN(C(=O)c3ccco3)CC2)cc1	none
COc1cc(-c2nc(=S)[nH][nH]2)cc(OC)c1OC	BAZ2B inh 50µM, JMJD2A Tudor 3.5µM, G9a inh 0.56µM, HP1b chromo inh inconclusive
O=c1oc2c(CN3CCOCC3)c(O)ccc2c2c1CCCC2	G9a inh inconclusive
Cc1ccc(OCCN2CCC2(C)C(=O)Nc2ccc3c(c2)OCCO3)cc1 (stereo not given)	none (no result: BAZ2B inh, JMJD2A Tudor, G9a inh, HP1b chromo inh)
COc1cc(CNCc2cccs2)ccc1OCc1cccs1	none
C[n+]1ccccc1/C=C/c1c(F)cccc1F	BAZ2B inh 8.9µM, JMJD2A Tudor inconclusive, G9a inh 25µM
COc1c(Cl)cc(Cl)cc1CNCc1ccccc1	none
Cc1cc(NS(=O)(=O)c2ccccc2)c(C)c(Cl)c1O	JMJD2A Tudor inconclusive, G9a inh 28.2µM, HP1b chromo inh inconclusive
COc1ccc(S(=O)(=O)N(C)C)cc1NC(=O)c1ccc(OCC(=O)N2CCOCC2)c(OC)c1	G9a inh 50µM
Cc1ccc(NC(=O)c2sc(=S)n(-c3cc(C)ccc3F)c2N)cc1	BAZ2B inh inconclusive, JMJD2A Tudor inconclusive, G9a inh 8.9µM, HP1b chromo inh inconclusive
CSc1ccc(CN2CCN(Cc3ccc([N+](=O)[O-])cc3)CC2)cc1	BAZ2B inh 28µM, JMJD2A Tudor inconclusive, G9a inh 32µM, HP1b chromo inh inconclusive
COC(=O)c1ccc(OC(=O)C2CSC3(C)CCC(=O)N23)cc1 (stereo not given)	G9a inh 56.2µM
COc1cc(OC)cc(OC(=O)C2CCN(C(=O)c3ccc(Cl)cc3)CC2)c1	none
CCCc1nc(SCC(=O)NCc2ccco2)c2c(=O)n(C)c(=O)n(C)c2n1	G9a inh 45µM
COc1ccc(N(CC(=O)N/N=C/c2ccco2)S(=O)(=O)c2ccccc2)cc1	BAZ2B inh inconclusive, JMJD2A Tudor inconclusive, G9a inh 50µM, HP1b chromo inh inconclusive
COC(=O)N1CCC2(CCCN(C(=O)Nc3ccccc3)C2)CC1	none (no result: GLS inhibitor, BAZ2B inh, JMJD2A Tudor, HP1b chromo inh)
S=C1SCN(Cc2ccccc2)CN1Cc1ccco1	none (no result: BAZ2B inh, JMJD2A Tudor, G9a inh, HP1b chromo inh)
CC1=Nc2ccccc2/C1=C/c1c(N)n2c(S(=O)(=O)C(C)C)nsc2nc1=O	BAZ2B inh inconclusive
CCOP(=O)(OCC)C(C#N)=C1SCN(c2ccc(Cl)cc2)CS1	JMJD2A Tudor 79µM, G9a inh inconclusive
Cc1nnsc1C(=O)NNc1ccc(C(C)(C)C)cc1	G9a inh 1.8µM
O=S(=O)(Nc1ccc(-n2cccc2)cc1)c1ccc(F)cc1	BAZ2B inh inconclusive, G9a inh 50µM, HP1b chromo inh inconclusive
COc1ccc(CCNc2oc(COc3ccccc3Cl)nc2C#N)cc1OC	BAZ2B inh inconclusive, JMJD2A Tudor inconclusive, G9a inh inconclusive
O=C(Nc1ncccc1O)c1ccc(S(=O)(=O)Nc2ccccc2)cc1	none
Cc1cc(Nc2ccccc2)n(-c2ccc(Br)cc2)n1	G9a inh 50µM
Cc1nc2nc(CC(=O)O)[nH]n2c(=O)c1[N+](=O)[O-]	JMJD2A Tudor 17.8µM
CCn1c2ccccc2c2cc(NC(=O)CSc3nnc(-c4ccc(OC)c(OC)c4)n3N)ccc21	none (no result: GLS inhibitor)
CCCCCn1c(SCCN2CCOCC2)nc2c1c(=O)[nH]c(=O)n2C	G9a inh 25.1µM
COc1ccc(S(=O)(=O)Nc2ccc3c(c2)OCO3)cc1	none
O=S(=O)(Nc1cccnc1)c1ccccc1	JMJD2A Tudor 50µM!
O=C(COc1ccc2ccccc2c1Br)Nc1ncn[nH]1	none
COc1cc2c(cc1OC)/C(=C/C(=O)c1ccc(F)cc1)NCC2	BAZ2B inh 50µM, JMJD2A Tudor inconclusive, G9a inh 79µM
Cc1nn(C(C)C(=O)NNC(=S)Nc2ccc(Cl)cc2)c(C)c1[N+](=O)[O-] (stereo not given)	G9a inh 8.9µM
COc1ccc(CN(C)CC(=O)Nc2ccccc2C(=O)NC2CC2)cc1F	none (no result: BAZ2B inh, G9a inh)
O=[N+]([O-])c1cccc(-c2ccc3nnc(SCc4cccnc4)n3n2)c1	none (no result: BAZ2B inh, G9a inh)
COc1cc(CNCc2ccccn2)ccc1OCc1ccc(Cl)cc1	BAZ2B inh inconclusive, JMJD2A Tudor 25µM
CC(C)(C)c1csc(NC(=O)c2cccs2)n1	G9a inh inconclusive
COc1ccc(NC(=O)CN(Cc2ccccc2)S(=O)(=O)c2ccc(C)cc2)cc1Cl	none
Cc1cccc(-n2ncc(C(=O)NCc3ccco3)c2C2CCN(C(=O)OC(C)(C)C)CC2)c1	JMJD2A Tudor inconclusive
O=C(O)C1=NN(c2cc(Cl)c(S(=O)(=O)O)cc2Cl)C(=O)C1	GLS inhibitor 1.1µM, JMJD2A Tudor 6.3µM (no result: BAZ2B inh, G9a inh)
COc1ccccc1/C=C1\SC(=S)N(C(C(=O)O)c2ccccc2)C1=O (stereo not given)	G9a inh inconclusive
COc1ccc(-c2nc3cccc(C)n3c2Nc2ccc(C)cc2)cc1	JMJD2A Tudor 40µM (no result: GLS inhibitor, BAZ2B inh, G9a inh)
O=C(CCNc1cccc(F)c1)c1cccc([N+](=O)[O-])c1	BAZ2B inh 35.5µM, JMJD2A Tudor inconclusive, G9a inh 7.08µM
COc1ccc(CN2CCC(C(N)=O)CC2)cc1OCc1ccccc1	BAZ2B inh inconclusive, JMJD2A Tudor 32µM, HP1b chromo inh inconclusive (no result: G9a inh)
COCCN(C(C)=O)c1nnc(-c2ccccn2)s1	BAZ2B inh 56µM
COc1ccc(-c2cc(=O)c3cc(OC)ccc3[nH]2)cc1	G9a inh 79.4µM
CC1CCCCC1NC(=O)COC(=O)c1c2c(nc3ccccc13)/C(=C/c1ccco1)CC2 (stereo not given)	BAZ2B inh 44.7µM, JMJD2A Tudor 44.7µM, G9a inh inconclusive
